The record followed here is PubChem BioAssay AID942 (National Center for Advancing Translational Sciences (NCATS), 2007).

Results filed as inconclusive are left out. The source made the active and inactive calls. Calls follow the shape of the full dose curve.

The test in a line: Confirmation Concentration-Response Assay for Anthrax Lethal Toxin Internalization. Conditions: FRET ratio (460/530 nm); series mostly up to 46.1 µM.
Consider `COc1cc2c(O)c3c(c(-c4ccc5c(c4)OCO5)c2cc1OC)C(=O)OC3`, for which the Potency was 0.0501 µM (active).

In the case of `O=C(Nc1ccc([N+](=O)[O-])cc1Cl)c1cc(Br)ccc1O`, the Potency is 0.794 µM (active).

Consider `COc1ccc2c(c1OC)C(=O)OC2c1ccc(O)cc1` (stereo unspecified), for which the Potency entry is “inactive”.

Consider `COc1cc([C@@H]2c3cc4c(cc3[C@H](OC(C)=O)[C@H]3COC(=O)[C@H]23)OCO4)cc(OC)c1OC`, for which the Potency was 0.794 µM (active).

In the case of `COc1cc2c(OC(C)=O)c3c(c(-c4ccc5c(c4)OCO5)c2cc1OC)C(=O)OC3`, the Potency was 0.0398 µM (active).

For `Nc1ccc(NC(=O)c2cc(Cl)ccc2O)c(Cl)c1`, the Potency result was “inactive”.

Regarding `O=C(Nc1ccc([N+](=O)[O-])cc1Cl)c1ccccc1O`, the Potency was 6.31 µM (active).

As for `Cc1ccc2c(c1)-c1c(cnn1CC(=O)Nc1ccccc1N1CCN(C)CC1)CO2`, the Potency was 3.98 µM (active).

Consider `COc1ccc(C2C3=C(COC3=O)Oc3cc4c(cc32)OCO4)cc1OC` (stereo unspecified), for which the Potency entry was “inactive”.

As for `Cc1ccc2oc(=O)c3cnn(CC(=O)N4CCN(c5ccccc5)CC4)c3c2c1`, the Potency is 5.01 µM (active).

With `COc1cc([C@@H]2c3cc4c(cc3[C@H](O)[C@H]3COC(=O)[C@H]23)OCO4)cc(OC)c1OC`, the Potency is 0.794 µM (active).

`COc1ccc(Cl)cc1C(=O)Nc1ccc([N+](=O)[O-])cc1Cl`: the Potency result is “inactive”.

In the case of `COc1ccc2c(c1OC)C(=O)OC2CC(=O)c1ccc2c(c1)OCO2` (stereo unspecified), the Potency result is “inactive”.

Turning to `O=C(Nc1ccc([N+](=O)[O-])cc1Cl)c1cc(Cl)cc(Cl)c1O`, the Potency was 3.98 µM (active).

Regarding `O=C(Nc1c(Cl)cc([N+](=O)[O-])cc1Cl)c1cc(Cl)cc(Cl)c1O`, the Potency is 10 µM (active).

For the compound `Cc1ccc2oc(=O)c3cnn(CC(=O)Nc4ccccc4N4CCN(C)CC4)c3c2c1`, the Potency is 2 µM (active).
